Shown are actives, neighbours in structure and some others; about 28% of the full set was active somewhere.
CYP2C9 inhib – blockers of cytochrome P450 2C9 activity – biochemical, luminescence, ADME assay, primary screen; P11712; actives 20% (n = 96,000); CYP2C9 Supersomes, luciferin-H conversion; inhibition, % at 5 µM;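 active = blocking of liver enzyme CYP2C9 beyond about 50% at 5 µM, limit read from the data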
CD11b adhes inh – inhibitors of CD11b/CD18 adhesion to fibrinogen, primary screen, K562 cells, luminescence | Integrin beta-2 (Homo sapiens) + Integrin alpha-M (Homo sapiens), P05107+P11215 | ATPlite luminescence; Mn2+ added to activate the integrin | inhibition, % at 10 µM | actives 0.54% (n = 93,000) | AID 1497, 2009;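 active = primary inhibition of 50% or more at 10 µM, then 40% or more on retest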
Target sequence (P05107 whole entry, looked up, other chains not shown): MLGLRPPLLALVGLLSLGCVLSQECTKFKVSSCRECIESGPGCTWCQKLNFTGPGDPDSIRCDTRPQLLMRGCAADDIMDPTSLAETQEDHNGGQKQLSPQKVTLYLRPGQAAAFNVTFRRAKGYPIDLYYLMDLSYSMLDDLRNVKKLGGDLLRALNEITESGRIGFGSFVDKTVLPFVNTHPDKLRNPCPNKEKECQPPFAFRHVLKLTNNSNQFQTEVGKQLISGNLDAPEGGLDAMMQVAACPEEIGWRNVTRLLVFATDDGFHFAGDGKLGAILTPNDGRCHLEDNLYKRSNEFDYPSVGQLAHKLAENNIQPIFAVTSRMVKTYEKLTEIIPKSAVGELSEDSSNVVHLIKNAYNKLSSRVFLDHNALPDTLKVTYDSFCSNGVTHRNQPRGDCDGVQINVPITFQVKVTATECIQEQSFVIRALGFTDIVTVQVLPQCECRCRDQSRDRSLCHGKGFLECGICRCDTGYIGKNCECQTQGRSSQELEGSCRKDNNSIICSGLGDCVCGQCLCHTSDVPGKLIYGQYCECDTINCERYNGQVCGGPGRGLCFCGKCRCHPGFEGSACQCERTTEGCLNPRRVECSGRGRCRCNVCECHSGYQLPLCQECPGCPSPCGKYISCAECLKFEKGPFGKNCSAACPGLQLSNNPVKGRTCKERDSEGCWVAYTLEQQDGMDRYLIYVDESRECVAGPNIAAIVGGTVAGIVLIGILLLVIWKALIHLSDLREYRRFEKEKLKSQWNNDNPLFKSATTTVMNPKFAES
CD11b adhes enh – enhancers of CD11b/CD18 adhesion to fibrinogen, primary screen, K562 cells, luminescence | activation, % at 10 µM | ATPlite luminescence | AID 1499, 2009 | actives 0.07% (n = 93,000) | Integrin beta-2 (Homo sapiens) + Integrin alpha-M (Homo sapiens), P05107+P11215;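 active = 10 µM primary screen giving 50% or more activity, confirmed by 40% or more on retest at that dose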
CYP2C19 inh – blockers of cytochrome P450 2C19 activity – biochemical, luminescence, ADME assay, primary screen; inhibition, % at 5 µM; actives 21% (n = 96,000); P33261; CYP2C19 Supersomes, luciferin-H EGE luminescence, 30 min;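 active = CYP2C19 inhibition above a set limit at 5 µM in the primary screen, cut at about 50% in these data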;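 also: plate controls were negative control wells for no effect and 2.5 mM tranylcypromine positive control for full effect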
CYP2C9 activ – human CYP2C9 activators, primary screen, biochemical, luminescence. recombinant CYP2C9, luciferin-H conversion; hits give high values; factor 1 = untreated enzyme, 0 = blocked. activation factor at 5 µM. actives 1.4% (n = 96,000);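 active = activation factor of 2 or more for CYP2C9 at a 5 µM dose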;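 also: 0 = sulfaphenazole-blocked wells and 1 = vehicle-only wells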
CYP2C19 act – human CYP2C19 activators, primary screen, biochemical, luminescence; Cytochrome P450 2C19 (Homo sapiens), P33261; recombinant CYP2C19, luciferin-H EGE luminescence; hits give high values; 0 = fully inhibited enzyme, 1 = untreated enzyme; activation factor at 5 µM; 96,000 tested, under 10 active;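 active = activation factor of at least 2 at 5 µM in the primary screen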;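 also: 0 = wells with 2.5 mM tranylcypromine and 1 = vehicle-only wells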
* = called active by the depositor; · = no result shown.

SMILES | CYP2C9 inhib | CD11b adhes inh | CD11b adhes enh | CYP2C19 inh | CYP2C9 activ | CYP2C19 act
O=C(Nc1nc(-c2ccncc2)cs1)c1ccco1 | 76* | -3 | 52 | 97* | 0.2 | 0
O=S(=O)(/N=C(/Nc1ccc(F)cc1F)c1ccc(Cl)cc1)c1ccccc1 | 0 | · | · | -6 | 1 | 1.1
COc1ccc(OC)c(-c2cc(C(=O)Nc3cccc(Cl)c3)no2)c1 | -117 | -9 | 17 | -4 | 2.2* | 1
CN1CCc2c(sc3c2c(=O)n(-c2ccccc2)c2n[nH]c(=S)n32)C1 | 18 | -33 | 2 | 9 | 0.8 | 0.9
COCC(=O)N(Cc1ccc(OC)cc1)Cc1nc2ccccc2c(=O)[nH]1 | -6 | 0 | 3 | 27 | 1.1 | 0.7
COc1ccc(C(=O)N2CCCC(C(=O)N3CCCCCC3)C2)cc1 (centres undefined) | 10 | -1 | -5 | 44 | 0.9 | 0.6
Cc1cc([N+](=O)[O-])ccc1NC(=S)NC(=O)C(c1ccccc1)c1ccccc1 | 66* | 18 | 1 | 22 | 0.3 | 0.8
CSc1nc(Sc2ccc(Cl)cc2)c2ccccc2n1 | 39 | · | · | 46 | 0.6 | 0.5
CCOC(=O)C1=C(C)NC(=O)C(C(N)=O)C1c1ccccc1 (centres undefined) | 11 | -6 | -1 | 8 | 0.9 | 0.9
COc1cccc(C(=O)NCC(=O)N/N=C/c2cccs2)c1 | · | 1 | -5 | · | · | ·
O=S(=O)(Nc1ccccc1Cl)c1ccc(F)cc1 | 51* | 20 | 6 | 89* | 0.5 | 0.1
CCCc1[nH][nH]c(=O)c1C(c1cccc(Cl)c1)C(C#N)C#N (centres undefined) | 75* | 5 | -2 | 75* | 0.3 | 0.3
O=C(CCc1nc2ccccc2s1)N1CCN(S(=O)(=O)c2cccs2)CC1 | 59* | 10 | -1 | 70* | 0.4 | 0.3
Cc1ccc(OC(=O)c2ccc(N3CCOCC3)c([N+](=O)[O-])c2)cc1 | 0 | -4 | 6 | 2 | 1 | 1
Cc1ccc(CSC2=Nc3sccc3C3=NC(=O)CN23)cc1 | 26 | · | · | 66* | 0.7 | 0.3
COc1cccc(OC)c1Oc1ccc(C(F)(F)F)cn1 | 11 | 6 | -1 | 66* | 0.9 | 0.3
CCOc1ccc(C(=O)c2cc([N+](=O)[O-])ccc2Cl)cc1 | 76* | 15 | -4 | 34 | 0.2 | 0.7
CCOC(=O)C1CCCN(CC(=O)/C=C2/N(C)c3ccccc3C2(C)C)C1 (centres undefined) | 17 | -16 | -1 | 63* | 0.8 | 0.4
CS(=O)(=O)N(CC(=O)Nc1ccc(CC#N)cc1)c1ccc(C23CC4CC(CC(C4)C2)C3)cc1 | 59* | -8 | -2 | 11 | 0.4 | 0.9
CO/N=C(/CS(=O)Cc1ccccc1Cl)c1ccc(Cl)cc1Cl (centres undefined) | 1 | 0 | -5 | 83* | 1 | 0.2
Cc1cc2nnc(SC3CCOC3=O)n2c2ccccc12 (centres undefined) | -108 | -11 | 3 | -1 | 2.1* | 1
COc1ccc(CCNC(=O)C2CCN(S(=O)(=O)N3CC(C)CC(C)C3)CC2)cc1OC (centres undefined) | 14 | -26 | -2 | -1 | 0.9 | 1
O=C(OCc1cnc(Cl)s1)c1ccccc1Cl | 13 | · | · | 77* | 0.9 | 0.2
CCOC(=O)N1CCN(C(=O)CSc2ccccc2)CC1 | 11 | -10 | -3 | 44 | 0.9 | 0.6
CC(=O)c1cccc(NC(=O)CN2C(=O)C3C4C=CC(C4)C3C2=O)c1 (centres undefined) | 72* | 22 | -4 | 95* | 0.3 | 0
SMILES | CYP2C9 inhib | CD11b adhes inh | CD11b adhes enh | CYP2C19 inh | CYP2C9 activ | CYP2C19 act
CC(C)CCNC(=O)C(c1ccco1)N(Cc1ccc(F)cc1)C(=O)c1snc(C(N)=O)c1N (centres undefined) | 44 | 0 | -1 | 67* | 0.6 | 0.3
CC(C)(C)C(=O)/C(C#N)=c1\s/c(=C\c2ccncc2)c(=O)n1CCCN1CCOCC1 | 22 | 2 | -4 | 32 | 0.8 | 0.7
CC(C)NC(=O)NC(=O)CSc1ccccc1F | · | 1 | 3 | · | · | ·
O=C(Nc1cnc2ccccc2c1)C1COc2ccccc2O1 (centres undefined) | 54* | -5 | 0 | 90* | 0.5 | 0.1
O=C(COC(=O)CCCc1nc2ccccc2s1)Nc1ncc(Cl)cc1Cl | · | -12 | 7 | · | · | ·
CN(C)c1nc(OCCOC(=O)Nc2ccc(Cl)cc2Cl)nc(N(C)C)n1 | 53* | · | · | 98* | 0.5 | 0
CCn1c(=S)[nH]c2cc(S(=O)(=O)N3CCCCC3)ccc21 | 51* | 1 | 0 | 45 | 0.5 | 0.6
Cc1ccc(C)c(-n2c(Cc3cc(=O)[nH]c(=O)[nH]3)nnc2SCC(=O)NCC2CCCO2)c1 (centres undefined) | 9 | · | · | -10 | 0.9 | 1.1
CCCCCCn1c(=O)c(F)cn(Cc2ccc(OC)c([N+](=O)[O-])c2)c1=O | 60* | -6 | -4 | 30 | 0.4 | 0.7
CC(=O)C1=C(C)Nc2ncnn2C1c1ccc(Cl)cc1Cl (centres undefined) | 30 | 45 | -3 | 68* | 0.7 | 0.3
CCOC(=O)Cn1c(CN2CCOCC2)nc2c1c(=O)n(C)c(=O)n2C | -17 | 6 | -6 | -16 | 1.2 | 1.2
CC(NC(=O)C1CCCCC1)C(=O)NC1=NCCS1 (centres undefined) | -1 | 5 | -1 | 8 | 1 | 0.9
CCOc1ccccc1NC(=O)COC(=O)C(CC(C)C)N1C(=O)C2CC=CCC2C1=O (centres undefined) | · | -2 | 8 | · | · | ·
COC(=O)C1=C(C)N(Cc2ccc(C)cc2)C(=O)C1 | 17 | · | · | 41 | 0.8 | 0.6
O=C(Cn1nc(Cl)nc1Cl)c1cc2ccccc2oc1=O | 62* | 9 | 6 | 13 | 0.4 | 0.9
COc1cc(NS(=O)(=O)c2ccc(NC(=O)CSC3=NCCS3)cc2)nc(OC)n1 | 32 | 3 | -5 | 6 | 0.7 | 0.9
Cc1cc(C)c(C#N)c(Oc2ccc(O)cc2)n1 | 65* | -8 | 3 | 26 | 0.4 | 0.7
CCOC(=O)N1CCN(C(=O)c2cnn(-c3ccccc3)c2NC(=O)c2ccccc2F)CC1 | -24 | 7 | 3 | -10 | 1.2 | 1.1
Cc1ccc(-c2cc(C(=O)N3CCN(c4ncccn4)CC3)c3ccccc3n2)cc1 | 98* | 53 | 1 | 94* | 0 | 0.1
NC(=O)CN(c1ccccc1)C1SC(=O)N(Cc2ccccc2)C1=O (centres undefined) | 14 | -18 | -1 | 52* | 0.9 | 0.5
COc1ccc(Br)cc1C(=O)Nc1cccc(NC(=O)c2ccco2)c1 | 13 | 3 | 11 | 88* | 0.9 | 0.1

From PubChem
